Experimental data from PubChem BioAssay (NCATS).
Results filed as inconclusive are left out. Activity calls are given as the source filed them. Unless noted, calls follow the shape of the dose curve; as a rule, active = well fitted curve in the direction sought with a large enough effect; inconclusive = small, poorly fitted or top-dose-only effect, or another doubt; inactive = no such curve, though single readings can be large; an effect the other way counts as inactive or inconclusive.

Key:
[1] = molecular target: ATP-dependent 6-phosphofructokinase (Trypanosoma brucei brucei) (UniProt O15648); test: qHTS Assay to Find Inhibitors of T. brucei phosphofructokinase: hit validation (AID 492961);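 also: luminescence reports ADP formed as PFK phosphorylates fructose-6-phosphate with ATP; % is scaled to controls: 0 for no effect and ±100 for the full control effect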
ATP-dependent 6-phosphofructokinase (Trypanosoma brucei brucei), sequence (O15648 whole entry, looked up): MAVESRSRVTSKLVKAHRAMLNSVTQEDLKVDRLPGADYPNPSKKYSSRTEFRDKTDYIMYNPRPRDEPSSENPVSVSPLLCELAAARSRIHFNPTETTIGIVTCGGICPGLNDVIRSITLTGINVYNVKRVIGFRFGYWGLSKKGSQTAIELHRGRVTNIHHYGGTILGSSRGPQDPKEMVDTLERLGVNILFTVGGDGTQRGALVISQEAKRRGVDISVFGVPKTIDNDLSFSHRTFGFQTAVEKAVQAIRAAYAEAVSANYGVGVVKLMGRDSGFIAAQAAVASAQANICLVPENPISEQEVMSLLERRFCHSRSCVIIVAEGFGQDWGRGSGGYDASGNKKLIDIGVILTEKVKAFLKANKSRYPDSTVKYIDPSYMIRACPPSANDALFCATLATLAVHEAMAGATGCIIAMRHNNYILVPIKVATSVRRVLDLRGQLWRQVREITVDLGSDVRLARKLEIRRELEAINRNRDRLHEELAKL
Outline: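 Compounds titrated; %activity normalized to 0x and 1x enzyme controls, curve-fitted. Readout: ADP-Glo luminescence after 45 min room-temperature reaction of 1.25 nM PFK, 0.1 mM ATP, 0.5 mM F6P, pH 8.0.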

[2] = molecular target: Ubiquitin carboxyl-terminal hydrolase 1 (Homo sapiens) (UniProt O94782); test: Inhibitors of USP1/UAF1: Pilot qHTS (AID 504865);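 also: rhodamine fluorescence freed from ubiquitin-rhodamine substrate followed over time; top concentration of the series differs between compounds; % is scaled to controls: 0 for no effect and ±100 for the full control effect; nearly all actives have a fitted effect of over 35% in size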
Ubiquitin carboxyl-terminal hydrolase 1 (Homo sapiens), sequence (O94782 whole entry, looked up): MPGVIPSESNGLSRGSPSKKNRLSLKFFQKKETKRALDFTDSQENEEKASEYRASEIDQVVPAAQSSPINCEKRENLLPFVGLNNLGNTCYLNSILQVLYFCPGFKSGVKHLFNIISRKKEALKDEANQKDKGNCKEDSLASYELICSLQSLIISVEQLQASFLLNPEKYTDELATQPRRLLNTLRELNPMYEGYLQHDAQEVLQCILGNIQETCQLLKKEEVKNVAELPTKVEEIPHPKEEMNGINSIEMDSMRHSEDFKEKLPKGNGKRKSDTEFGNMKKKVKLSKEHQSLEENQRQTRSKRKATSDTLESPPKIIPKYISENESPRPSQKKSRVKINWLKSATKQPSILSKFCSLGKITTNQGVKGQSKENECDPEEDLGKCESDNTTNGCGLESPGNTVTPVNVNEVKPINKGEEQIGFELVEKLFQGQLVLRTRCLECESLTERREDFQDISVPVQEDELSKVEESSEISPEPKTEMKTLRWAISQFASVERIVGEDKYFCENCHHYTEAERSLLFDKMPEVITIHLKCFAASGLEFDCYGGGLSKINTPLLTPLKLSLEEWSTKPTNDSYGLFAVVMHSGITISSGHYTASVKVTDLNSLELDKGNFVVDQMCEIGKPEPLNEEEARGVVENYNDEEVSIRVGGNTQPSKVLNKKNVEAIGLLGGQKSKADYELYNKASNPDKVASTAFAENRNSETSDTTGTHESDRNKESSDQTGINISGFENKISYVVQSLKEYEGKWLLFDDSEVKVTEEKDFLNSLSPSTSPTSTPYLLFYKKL
Outline: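 Enzyme-free wells gave the negative control, while test wells held 1nM USP1/UAF1 preincubated with compound for 15 min at room temperature. Ub-Rho at 150nM final started the reaction, and fluorescence at 480/540 nm was recorded kinetically.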

[3] = molecular target: Luciferin 4-monooxygenase (Photinus pyralis) (UniProt P08659); test: Biochemical firefly luciferase enzyme assay for NPC (AID 624030);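 also: purified P. pyralis luciferase at 10 nM with luciferin and ATP substrate; 0% = DMSO and -100% = full luciferase inhibition by PTC124 control; nearly all actives have a fitted effect of over 70% in size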
Luciferin 4-monooxygenase (Photinus pyralis), sequence (P08659 whole entry, looked up): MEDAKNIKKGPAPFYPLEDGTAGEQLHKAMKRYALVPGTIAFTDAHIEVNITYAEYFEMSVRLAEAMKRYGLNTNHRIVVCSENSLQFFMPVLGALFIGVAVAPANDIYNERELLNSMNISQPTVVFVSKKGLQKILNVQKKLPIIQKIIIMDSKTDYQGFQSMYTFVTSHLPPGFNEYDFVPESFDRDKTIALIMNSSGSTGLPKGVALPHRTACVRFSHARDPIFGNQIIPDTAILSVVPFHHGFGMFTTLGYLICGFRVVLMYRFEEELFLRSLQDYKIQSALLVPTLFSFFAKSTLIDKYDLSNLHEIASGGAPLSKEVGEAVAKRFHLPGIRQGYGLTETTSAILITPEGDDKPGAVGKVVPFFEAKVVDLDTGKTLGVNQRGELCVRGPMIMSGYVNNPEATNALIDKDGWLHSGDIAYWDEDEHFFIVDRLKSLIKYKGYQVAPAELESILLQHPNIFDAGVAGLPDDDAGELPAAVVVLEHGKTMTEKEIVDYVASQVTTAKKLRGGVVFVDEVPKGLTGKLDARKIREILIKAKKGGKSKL
Outline: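 Purified P. pyralis luciferase at 10 nM in 50 mM Tris Acetate (final), luminescence read within 5 minutes of enzyme addition to compounds. Activity normalised to PTC124 versus DMSO; concentration-response curves classed by r2, magnitude and activity.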

[4] = S16 Schwann cell viability assay (CellTiter-Glo assay) (AID 624031);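 also: cellular ATP luminescence as a viability measure; plate controls were DMSO-treated cells for no effect and cell-free wells for full effect; nearly all actives have a fitted effect of over 70% in size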
Outline: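 Untransfected S16 rat Schwann cells; compound 24 h, 37 °C/5% CO2; CellTiter-Glo ATP luminescence. % activity vs no-cell wells and DMSO controls (0%); concentration-effect curves classed by r2, response magnitude, activity.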

[5] = S16 Schwann cell PMP22 intronic element firefly luciferase assay (AID 624032);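 also: plate controls were DMSO for no effect and PTC124 positive control mean for full effect; nearly all actives have a fitted effect of over 30% in size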
Outline: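 Rat S16 Schwann cells stably carrying firefly luciferase driven by a PMP22 intronic element, in 10% FBS, treated 24 h at 37 C. ONE-Glo luminescence normalized to PTC124 control and DMSO (0%); curves classed by r2, magnitude and activity.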

[6] = S16 Schwann cell PMP22 intronic element beta-lactamase assay (AID 624044; calls by dose curve;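 also: 0% = DMSO and -100% = potassium clavulanate positive control; nearly all actives have a fitted effect of over 15% in size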); settings: S16 rat Schwann cells, PMP22 element beta-lactamase FRET, 24 h; ratio activity, negative = inhibition: at 38.3 µM (top of the series)
Outline: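 Rat S16 Schwann cells with beta-Lac driven by a PMP22 intronic element, compound-treated 24 h at 37 °C. LiveBLAzer FRET B/G read: 460 nm normalized to potassium clavulanate vs DMSO; 535 nm FRET as viability; concentration-effect curves classified.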

[7] = qHTS profiling for inhibitors of Plasmodium falciparum proliferation (AID 504749);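 also: 0% = DMSO vehicle and full inhibition = artemisinin control; nearly all actives have a fitted effect of over 60% in size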; settings: P. falciparum in erythrocytes, SYBR Green DNA, 72 h, at 28.7 µM (top of the series)
Outline: (§1)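 P. falciparum-infected erythrocytes (0.3% parasitemia, 2.5% hematocrit) incubated with compound 72 h at 37 C, 5% CO2. Parasite DNA detected by SYBR Green after lysis, overnight at room temperature; normalised to 0.29 uM artemisinin and DMSO.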

3D7 = test: as above; settings: P. falciparum in erythrocytes, SYBR Green DNA, 72 h; series mostly up to 28.7 µM
Outline: as §1

7G8 = test: as above; settings: P. falciparum in erythrocytes, SYBR Green DNA, 72 h; series mostly up to 28.7 µM
Outline: as §1

AA1029 = test: as above; settings: P. falciparum in erythrocytes, SYBR Green DNA, 72 h; series mostly up to 28.7 µM
Outline: as §1

AS120 = test: as above; settings: P. falciparum in erythrocytes, SYBR Green DNA, 72 h; series mostly up to 28.7 µM
Outline: as §1

ATS189 = test: as above; settings: P. falciparum in erythrocytes, SYBR Green DNA, 72 h; series mostly up to 28.7 µM
Outline: as §1

ATS95 = test: as above; settings: P. falciparum in erythrocytes, SYBR Green DNA, 72 h; series mostly up to 28.7 µM
Outline: as §1

C2A = test: as above; settings: P. falciparum in erythrocytes, SYBR Green DNA, 72 h; series mostly up to 28.7 µM
Outline: as §1

CP185 = test: as above; settings: P. falciparum in erythrocytes, SYBR Green DNA, 72 h; series mostly up to 28.7 µM
Outline: as §1

CP191 = test: as above; settings: P. falciparum in erythrocytes, SYBR Green DNA, 72 h; series mostly up to 28.7 µM
Outline: as §1

CP192 = test: as above; settings: P. falciparum in erythrocytes, SYBR Green DNA, 72 h; series mostly up to 28.7 µM
Outline: as §1

CP194 = test: as above; settings: P. falciparum in erythrocytes, SYBR Green DNA, 72 h; series mostly up to 28.7 µM
Outline: as §1

CP201 = test: as above; settings: P. falciparum in erythrocytes, SYBR Green DNA, 72 h; series mostly up to 28.7 µM
Outline: as §1

CP203 = test: as above; settings: P. falciparum in erythrocytes, SYBR Green DNA, 72 h; series mostly up to 28.7 µM
Outline: as §1

CP211 = test: as above; settings: P. falciparum in erythrocytes, SYBR Green DNA, 72 h; series mostly up to 28.7 µM
Outline: as §1

CP215 = test: as above; settings: P. falciparum in erythrocytes, SYBR Green DNA, 72 h; series mostly up to 28.7 µM
Outline: as §1

CP217 = test: as above; settings: P. falciparum in erythrocytes, SYBR Green DNA, 72 h; series mostly up to 28.7 µM
Outline: as §1

CP237 = test: as above; settings: P. falciparum in erythrocytes, SYBR Green DNA, 72 h; series mostly up to 28.7 µM
Outline: as §1

CP238 = test: as above; settings: P. falciparum in erythrocytes, SYBR Green DNA, 72 h; series mostly up to 28.7 µM
Outline: as §1

CP247 = test: as above; settings: P. falciparum in erythrocytes, SYBR Green DNA, 72 h; series mostly up to 28.7 µM
Outline: as §1

CP250 = test: as above; settings: P. falciparum in erythrocytes, SYBR Green DNA, 72 h; series mostly up to 28.7 µM
Outline: as §1

CP252 = test: as above; settings: P. falciparum in erythrocytes, SYBR Green DNA, 72 h; series mostly up to 28.7 µM
Outline: as §1

CP256 = test: as above; settings: P. falciparum in erythrocytes, SYBR Green DNA, 72 h; series mostly up to 28.7 µM
Outline: as §1

CP260 = test: as above; settings: P. falciparum in erythrocytes, SYBR Green DNA, 72 h; series mostly up to 28.7 µM
Outline: as §1

CP262 = test: as above; settings: P. falciparum in erythrocytes, SYBR Green DNA, 72 h; series mostly up to 28.7 µM
Outline: as §1

CP265 = test: as above; settings: P. falciparum in erythrocytes, SYBR Green DNA, 72 h; series mostly up to 28.7 µM
Outline: as §1

CP266 = test: as above; settings: P. falciparum in erythrocytes, SYBR Green DNA, 72 h; series mostly up to 28.7 µM
Outline: as §1

CP268 = test: as above; settings: P. falciparum in erythrocytes, SYBR Green DNA, 72 h; series mostly up to 28.7 µM
Outline: as §1

CP269 = test: as above; settings: P. falciparum in erythrocytes, SYBR Green DNA, 72 h; series mostly up to 28.7 µM
Outline: as §1

CP286 = test: as above; settings: P. falciparum in erythrocytes, SYBR Green DNA, 72 h; series mostly up to 28.7 µM
Outline: as §1

CP291 = test: as above; settings: P. falciparum in erythrocytes, SYBR Green DNA, 72 h; series mostly up to 28.7 µM
Outline: as §1

CP297 = test: as above; settings: P. falciparum in erythrocytes, SYBR Green DNA, 72 h; series mostly up to 28.7 µM
Outline: as §1

CP305 = test: as above; settings: P. falciparum in erythrocytes, SYBR Green DNA, 72 h; series mostly up to 28.7 µM
Outline: as §1

CP315 = test: as above; settings: P. falciparum in erythrocytes, SYBR Green DNA, 72 h; series mostly up to 28.7 µM
Outline: as §1

CP325 = test: as above; settings: P. falciparum in erythrocytes, SYBR Green DNA, 72 h; series mostly up to 28.7 µM
Outline: as §1

CP329 = test: as above; settings: P. falciparum in erythrocytes, SYBR Green DNA, 72 h; series mostly up to 28.7 µM
Outline: as §1

CP335 = test: as above; settings: P. falciparum in erythrocytes, SYBR Green DNA, 72 h; series mostly up to 28.7 µM
Outline: as §1

DFO2036 = test: as above; settings: P. falciparum in erythrocytes, SYBR Green DNA, 72 h; series mostly up to 28.7 µM
Outline: as §1

DIV14 = test: as above; settings: P. falciparum in erythrocytes, SYBR Green DNA, 72 h; series mostly up to 28.7 µM
Outline: as §1

DIV17 = test: as above; settings: P. falciparum in erythrocytes, SYBR Green DNA, 72 h; series mostly up to 28.7 µM
Outline: as §1

DIV30 = test: as above; settings: P. falciparum in erythrocytes, SYBR Green DNA, 72 h; series mostly up to 28.7 µM
Outline: as §1

Dd2 = test: as above; settings: P. falciparum in erythrocytes, SYBR Green DNA, 72 h; series mostly up to 28.7 µM
Outline: as §1

ECU = test: as above; settings: P. falciparum in erythrocytes, SYBR Green DNA, 72 h; series mostly up to 28.7 µM
Outline: as §1

FAB9 = test: as above; settings: P. falciparum in erythrocytes, SYBR Green DNA, 72 h; series mostly up to 28.7 µM
Outline: as §1

GB4 = test: as above; settings: P. falciparum in erythrocytes, SYBR Green DNA, 72 h; series mostly up to 28.7 µM
Outline: as §1

HB3 = test: as above; settings: P. falciparum in erythrocytes, SYBR Green DNA, 72 h; series mostly up to 28.7 µM
Outline: as §1

ICS = test: as above; settings: P. falciparum in erythrocytes, SYBR Green DNA, 72 h; series mostly up to 28.7 µM
Outline: as §1

JCK = test: as above; settings: P. falciparum in erythrocytes, SYBR Green DNA, 72 h; series mostly up to 28.7 µM
Outline: as §1

N140 = test: as above; settings: P. falciparum in erythrocytes, SYBR Green DNA, 72 h; series mostly up to 28.7 µM
Outline: as §1

P93_24 = test: as above; settings: P. falciparum in erythrocytes, SYBR Green DNA, 72 h; series mostly up to 28.7 µM
Outline: as §1

P94_40 = test: as above; settings: P. falciparum in erythrocytes, SYBR Green DNA, 72 h; series mostly up to 28.7 µM
Outline: as §1

PAD = test: as above; settings: P. falciparum in erythrocytes, SYBR Green DNA, 72 h; series mostly up to 28.7 µM
Outline: as §1

PC15 = test: as above; settings: P. falciparum in erythrocytes, SYBR Green DNA, 72 h; series mostly up to 28.7 µM
Outline: as §1

PC26 = test: as above; settings: P. falciparum in erythrocytes, SYBR Green DNA, 72 h; series mostly up to 28.7 µM
Outline: as §1

PC49 = test: as above; settings: P. falciparum in erythrocytes, SYBR Green DNA, 72 h; series mostly up to 28.7 µM
Outline: as §1

SC27B = test: as above; settings: P. falciparum in erythrocytes, SYBR Green DNA, 72 h; series mostly up to 28.7 µM
Outline: as §1

TAB109 = test: as above; settings: P. falciparum in erythrocytes, SYBR Green DNA, 72 h; series mostly up to 28.7 µM
Outline: as §1

TAB113 = test: as above; settings: P. falciparum in erythrocytes, SYBR Green DNA, 72 h; series mostly up to 28.7 µM
Outline: as §1

TAB165 = test: as above; settings: P. falciparum in erythrocytes, SYBR Green DNA, 72 h; series mostly up to 28.7 µM
Outline: as §1

W2 = test: as above; settings: P. falciparum in erythrocytes, SYBR Green DNA, 72 h; series mostly up to 28.7 µM
Outline: as §1

C=C(NCc1ccccc1)c1ccccc1O
inactive: Potency [1] | Potency [2] | Potency [3] | Potency [4] | Potency [5] | Potency [6] | activity, negative = inhibition ([7]; parasite line A) 12.8% | activity, negative = inhibition ([7]; parasite line B) 10.7% | Potency (3D7) | Potency (7G8) | Potency (AA1029) | Potency (AS120) | Potency (ATS189) | Potency (ATS95) | Potency (C2A) | Potency (CP185) | Potency (CP191) | Potency (CP192) | Potency (CP194) | Potency (CP201) | Potency (CP203) | Potency (CP211) | Potency (CP215) | Potency (CP217) | Potency (CP237) | Potency (CP238) | Potency (CP247) | Potency (CP250) | Potency (CP252) | Potency (CP256) | Potency (CP260) | Potency (CP262) | Potency (CP265) | Potency (CP266) | Potency (CP268) | Potency (CP269) | Potency (CP286) | Potency (CP291) | Potency (CP297) | Potency (CP305) | Potency (CP315) | Potency (CP325) | Potency (CP329) | Potency (CP335) | Potency (DFO2036) | Potency (DIV14) | Potency (DIV17) | Potency (DIV30) | Potency (Dd2) | Potency (ECU) | Potency (FAB9) | Potency (GB4) | Potency (HB3) | Potency (ICS) | Potency (JCK) | Potency (N140) | Potency (P93_24) | Potency (P94_40) | Potency (PAD) | Potency (PC15) | Potency (PC26) | Potency (PC49) | Potency (SC27B) | Potency (TAB109) | Potency (TAB113) | Potency (TAB165) | Potency (W2)
